Screening results deposited in PubChem by several laboratories.
NALP1 inh – inhibitors of NALP1 inflammasome in yeast; S. cerevisiae NALP1/ASC/caspase-1 growth, X-gal OD620, 72 h; inhibition, % at 10 µM; 0.61% of 280,000 active; AID 2071; in the data active = inhibition mostly above about 24%, no sharp cut-off; inactive = mostly below about 32%
tim23-1 inh – inhibits growth of tim23-1 mutant yeast. 1.3% of 330,000 active. inhibition, % at 20 µM. S. cerevisiae tim23-1 growth, BacTiter-Glo luminescence, 24 h;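 active = growth inhibition of the mutant yeast at or above 50%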;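 also: temperature-sensitive mutant grown at 25 °C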
NLRP3 yeast inh – NALP3 inhibition in yeast; 0.39% of 330,000 active; AID 2825; Yeast reconstituted NLRP3/ASC/caspase-1, beta-gal luminescence, 24 h; inhibition, % at 10 µM;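 active = inhibition of 50% or more; inactive = inhibition below 50%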
tim10-1 inh – inhibits growth of tim10-1 mutant yeast; S. cerevisiae tim10-1 ts strain growth, BacTiter-Glo, 24 h; inhibition, % at 20 µM; 2.2% of 330,000 active;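 active = inhibition of at least 40%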;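 also: mutant grown at 25 °C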
PfHsp90 set2 – inhibits growth of yeast expressing Plasmodium falciparum Hsp90 | S. cerevisiae expressing PfHsp90, BacTiter-Glo ATP, 48 h; yeast lacking PDR1 and PDR3 efflux regulators | inhibition, % at 9.4 µM | 0.32% of 310,000 active;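 active = every replicate shows inhibition above about 80%, whatever the replicate mean, limit read from the data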
TIM10 inh – growth inhibitors of TIM10 yeast strain; S. cerevisiae TIM10 strain growth, BacTiter-Glo luminescence, 24 h; inhibition, % at 10 µM; 1.4% of 330,000 active; AID 463195;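 active = inhibition of 40% or more at the single tested concentration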;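 also: wild-type TIM10 isogenic control strain grown at permissive 25 °C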
tim10-1 conf – confirmation of tim10-1 mutant yeast growth inhibitors. shares compounds with tim10-1 inh. S. cerevisiae tim10-1 ts strain growth, BacTiter-Glo, 24 h. inhibition, % at 20 µM. 56% of 7,400 active. AID 463213;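 active = inhibition of yeast growth at or above a set limit in either of two repeat tests at 20 µM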;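 also: tim10-1 mutant grown at permissive 25 °C to find synthetic lethal compounds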
Each line names hits and unclear results; the compound was inactive in the other large screens (follow-up assays come after a bar, where shown). The list is not random: actives were taken first. Their share in the collection is about 4.1%.

COc1ccc(NC(=O)CN2CCN(S(=O)(=O)c3cccs3)CC2)cc1Cl	none (no result: NALP1 inh)
CCOCCCNC(=O)c1ccc2c(c1)ncn2-c1ccccc1OC	none
CC(C)Cc1ccc(S(=O)(=O)N2CCN(c3ccccn3)CC2)cc1	none
O=C(COc1ccc2c(c1)oc(=O)c1ccccc12)NCC1CCC(C(=O)O)CC1 (centres undefined)	none
CCN(CC(=O)Nc1cc(Cl)ccc1C)C(=O)c1ccc(N2CCCC2=O)cc1	none (no result: NALP1 inh)
COc1ccc(NS(=O)(=O)c2cccc(C(=O)N(C)Cc3ccc(SC)cc3)c2)cc1	none (no result: NALP1 inh)
COc1ccc(C)cc1NC(=S)NNC(=O)c1ccccc1Cl	tim10-1 inh 44 | tim10-1 conf 48
COc1ccc(CN2CCNC(=O)C2CC(=O)N2CCCCO2)cc1OC (centres undefined)	none
Cc1ccnc(NC(=O)c2ccccc2NC(=O)c2ccccc2)c1	tim10-1 inh 50 | tim10-1 conf 33
CCc1nc2ccc(C(=O)NCc3ccc(C)o3)cc2nc1CC	tim10-1 inh 48.6 | tim10-1 conf inactive
Cc1cccc(NC(=O)/C=C/c2ccc([N+](=O)[O-])s2)c1	none (no result: tim23-1 inh, NLRP3 yeast inh, tim10-1 inh, TIM10 inh)
COc1ccc2c(c1)CCC/C2=N\Nc1nc(C(=O)NN)cs1	tim10-1 inh 41 (no result: NALP1 inh, PfHsp90 set2) | tim10-1 conf 38
COC(=O)c1cccnc1-n1c(=O)c2cccnc2n(Cc2ccc(Cl)cc2)c1=O	tim10-1 inh 49 (no result: PfHsp90 set2) | tim10-1 conf 37
CCOc1ccccc1NC(=O)C(OC(=O)c1ccc(CC)cc1)c1ccccc1 (centres undefined)	none
Nc1nc(-c2ccc3ccccc3c2)cs1	tim10-1 inh 43.5 | tim10-1 conf inactive
Cc1ccc(NC(=S)NCc2ccccc2)c(C)c1	none
COc1ccc(N2CCN(C(=O)c3cc(-c4ccc(F)cc4)[nH]c3C)CC2)cc1	tim10-1 inh 42.0 | tim10-1 conf 39.7
COc1cc(Cl)c(C)cc1NC(=S)NN	tim10-1 inh 41 | tim10-1 conf inactive
CCOc1ccccc1C1N=C(c2ccc(OC)cc2)CC(c2ccccc2O)N1 (centres undefined)	tim10-1 inh 44 | tim10-1 conf inactive
O=S(=O)(NCCSc1ccccc1)c1ccc2c(c1)OCCO2	tim10-1 inh 41 | tim10-1 conf inactive
COc1cc(S(C)=O)ccc1-c1nc2ncccc2[nH]1 (centres undefined)	none (no result: NALP1 inh)
N#Cc1ccc(C(=O)OCCc2cc3ccccc3c(=O)o2)cc1	none (no result: NALP1 inh)
Cc1cc(C(=O)CCC(=O)NCC2COc3ccccc3O2)c(C)s1 (centres undefined)	none (no result: NALP1 inh)
O=C(COn1nnc2ccc(Cl)cc21)Nc1ccc(F)cc1	none
CSCC[C@H](NC(=O)C1CCC(CNC(=O)[C@@H]2CCCN2C(=O)OC(C)(C)C)CC1)C(=O)O (some centres undefined)	none
CCN(C(=O)COC(=O)C(c1ccccc1)c1ccccc1)c1c(N)n(Cc2ccccc2)c(=O)[nH]c1=O	none (no result: NALP1 inh, tim23-1 inh, NLRP3 yeast inh, tim10-1 inh, TIM10 inh)
CCCOc1cccc(NC(=O)c2c(-c3ccccc3)noc2C)c1	tim10-1 inh 41 | tim10-1 conf inactive
O=C(C1CCCN(S(=O)(=O)c2cccc3nsnc23)C1)N1CCc2ccccc21 (centres undefined)	tim10-1 inh 41 | tim10-1 conf 37
O=C(NC(=S)NNC(=O)c1ccco1)c1ccc(Br)cc1	tim10-1 inh 41 | tim10-1 conf inactive
O=C(Nc1ccc(Cl)cn1)C1CCN(c2ncnc3c2nc2n3CCCCC2)CC1	tim10-1 inh 50 | tim10-1 conf inactive
COCOc1ccc(C=O)c(O)c1	none (no result: NALP1 inh)
Cc1ccc(O)c(-c2cc(C(F)(F)C(F)F)nc(-c3ccccc3)n2)c1	none
C/C(=N\OC(=O)NC(C)C)c1sc(-c2ccc(Cl)cc2)nc1C	tim10-1 inh 45.0 | tim10-1 conf 41.8
O=C(CN1C(=O)COc2ccc(S(=O)(=O)N3CCOCC3)cc21)Nc1cccc(Cl)c1	none
CCC(CC)C(=O)Nc1ccc(Cl)c(Cl)c1	tim10-1 inh 41 | tim10-1 conf inactive
O=C(NNC(=S)Nc1ccc(Cl)cc1)c1ccccc1OC(F)F	tim10-1 inh 42.5 | tim10-1 conf 39.3
